{"source": "the antibiotic and cytotoxicity screens of Wong et al. (2023)", "note": "The whole screen tested about 39,000 compounds, of which about 500 (1.3%) were called active. Shown is part of a subset that was picked to be rich in actives."}
{"system": "S. aureus RN4220", "assay": "growth inhibition call (relative growth <= 0.2)", "details": "50 µM"}
{"molecule": "C[C@@H]1CCCCO[C@@H](CN(C)C(=O)NC2CCCCC2)[C@@H](C)CN([C@H](C)CO)C(=O)c2cc(NC(=O)Nc3cccc4ccccc34)ccc2O1", "growth inhibition call": "inactive"}
{"molecule": "O=c1[nH]c(=O)n([C@H]2C[C@H](O)[C@@H](CO)O2)cc1F", "growth inhibition call": "active"}
{"molecule": "CO[C@@H]1CN(C)C(=O)c2cc(NC(=O)C3CC3)ccc2OC[C@@H](C)N(C(=O)Nc2ccc(C(F)(F)F)cc2)C[C@H]1C", "growth inhibition call": "inactive"}
{"molecule": "CCCCCCCCCCCCC[N+](C)(C)Cc1ccccc1.O.[Cl-]", "growth inhibition call": "inactive"}
{"molecule": "COc1ccc(NC(=O)N(C)C[C@H]2Oc3c(NC(=O)Nc4cccc5ccccc45)cccc3C(=O)N([C@@H](C)CO)C[C@@H]2C)cc1", "growth inhibition call": "inactive"}
{"molecule": "COc1ccc(S(=O)(=O)Nc2ccc3c(c2)C(=O)N([C@H](C)CO)C[C@H](C)[C@@H](CN(C)C(=O)CCC(F)(F)F)OCCCC[C@@H](C)O3)cc1", "growth inhibition call": "inactive"}
{"molecule": "N#C[C@@H]1N[C@@H](CO)[C@@H]1c1ccccc1", "growth inhibition call": "inactive"}
{"molecule": "C[C@H](CO)N1C[C@H](C)[C@@H](CN(C)C(=O)Nc2ccc(C(F)(F)F)cc2)Oc2c(NC(=O)C3CCCCC3)cccc2C1=O", "growth inhibition call": "inactive"}
{"molecule": "COc1ccc(S(=O)(=O)Nc2ccc3c(c2)C(=O)N([C@@H](C)CO)C[C@@H](C)[C@H](CN(C)C(=O)Nc2ccc4c(c2)OCO4)OCCCC[C@@H](C)O3)cc1", "growth inhibition call": "inactive"}
{"molecule": "Cc1ccc(S(=O)(=O)N(C)C[C@H]2OCCCC[C@H](C)Oc3ccc(NC(=O)Nc4c(C)noc4C)cc3C(=O)N([C@H](C)CO)C[C@@H]2C)cc1", "growth inhibition call": "inactive"}
{"molecule": "Cc1cc(C(=O)Nc2cccc3c2O[C@H](CN(C)C(=O)NC(C)C)[C@@H](C)CN([C@H](C)CO)C3=O)n(C)n1", "growth inhibition call": "inactive"}
{"molecule": "O=C(Nc1ccc([N+](=O)[O-])cc1Cl)c1cc(Cl)ccc1O", "growth inhibition call": "inactive"}
{"molecule": "C[C@@H]1CN([C@@H](C)CO)C(=O)c2cc(NC(=O)NC3CCCCC3)ccc2O[C@@H](C)CCCCO[C@H]1CN(C)S(=O)(=O)c1ccccc1", "growth inhibition call": "inactive"}
{"molecule": "O=C(C[C@@H]1CC[C@H]2[C@@H](COC[C@@H](O)CN2C(=O)Nc2ccc(C(F)(F)F)cc2)O1)NCCc1ccncc1", "growth inhibition call": "active"}
{"molecule": "CC1c2cccc(O)c2C(=O)C2=C(O)C3(O)C(=O)C(C(N)=O)=C(O)C(N(C)C)C3C(O)C21.Cl", "note": "(stereo unspecified)", "growth inhibition call": "inactive"}
{"molecule": "C[C@H]1CN([C@@H](C)CO)C(=O)CCCn2nncc2CO[C@@H]1CN(C)S(=O)(=O)c1ccc2c(c1)OCCCO2", "growth inhibition call": "inactive"}
{"molecule": "Cc1noc(C)c1S(=O)(=O)Nc1ccc2c(c1)C(=O)N([C@@H](C)CO)C[C@H](C)[C@H](CN(C)Cc1ccccc1)OCCCC[C@@H](C)O2", "growth inhibition call": "inactive"}
{"molecule": "CON=C(C(=O)NC1C(=O)N2C(C(=O)[O-])=C(COC(N)=O)CSC12)c1ccco1.[Na+]", "note": "(stereo unspecified)", "growth inhibition call": "active"}
{"molecule": "OC1(c2ccc(Cl)c(C(F)(F)F)c2)CCN(CCCC(c2ccc(F)cc2)c2ccc(F)cc2)CC1", "note": "[listing 2 of 2 here]", "growth inhibition call": "inactive"}
{"molecule": "Cc1noc(C)c1NC(=O)Nc1ccc2c(c1)C(=O)N([C@H](C)CO)C[C@H](C)[C@H](CN(C)C(=O)Nc1ccc(C(F)(F)F)cc1)O2", "growth inhibition call": "active"}
{"molecule": "C[C@H]1CN([C@@H](C)CO)C(=O)c2cc(NC(=O)Nc3cccc4ccccc34)ccc2O[C@H]1CN(C)C(=O)Nc1ccccc1", "growth inhibition call": "inactive"}
{"molecule": "C[C@@H](C[N+](C)(C)C)OC(N)=O", "growth inhibition call": "inactive"}
{"molecule": "CC(C)NC(=O)N(C)C[C@@H]1Oc2ccc(NC(=O)C3CCCCC3)cc2C(=O)N([C@@H](C)CO)C[C@@H]1C", "growth inhibition call": "inactive"}
{"molecule": "COCCOC(=O)N1C(=O)[C@@]2(c3cc(C#Cc4ccc(OC)cc4)ccc31)[C@H](C(=O)N1CCN(c3ncccn3)CC1)[C@H]1C(=O)O[C@H](c3ccccc3)[C@H](c3ccccc3)N1[C@@H]2c1ccc(OCCO)cc1", "growth inhibition call": "inactive"}
{"molecule": "C[C@H]1CN([C@@H](C)CO)C(=O)c2cc(C#Cc3ccccc3F)cnc2O[C@@H]1CN(C)C(=O)C1CCOCC1", "growth inhibition call": "inactive"}
{"molecule": "COc1ccc(CN(C)C[C@@H]2Oc3ccc(NC(=O)Nc4ccc(C(F)(F)F)cc4)cc3CC(=O)N([C@H](C)CO)C[C@@H]2C)cc1", "growth inhibition call": "inactive"}
{"molecule": "C[C@H](O)C#Cc1ccc2c(c1)O[C@H](CN(C)C(=O)CN(C)C)[C@H](C)CN([C@H](C)CO)S2(=O)=O", "growth inhibition call": "inactive"}
{"molecule": "C[C@H](CO)N1C[C@H](C)[C@@H](CN(C)C(=O)Nc2cccc3ccccc23)Oc2ccc(NC(=O)Nc3cccc4ccccc34)cc2CC1=O", "growth inhibition call": "inactive"}
{"molecule": "COc1ccc(NC(=O)Nc2ccc3c(c2)C(=O)N([C@@H](C)CO)C[C@H](C)[C@H](CN(C)C(=O)c2ccccc2)OCCCC[C@@H](C)O3)cc1", "growth inhibition call": "inactive"}
{"molecule": "CC(C)c1onc(-c2c(Cl)cccc2Cl)c1COc1ccc(C=Cc2cccc(C(=O)O)c2)c(Cl)c1", "growth inhibition call": "inactive"}
{"molecule": "C[C@H]1CCCCO[C@@H](CN(C)C(=O)Nc2ccc3c(c2)OCO3)[C@@H](C)CN([C@@H](C)CO)C(=O)c2cc(NS(=O)(=O)c3ccccc3)ccc2O1", "growth inhibition call": "inactive"}
{"molecule": "CCCCCCCCCCCCCCCC(=O)O[C@@H]1[C@@H](O)[C@@H](O)[C@@H]([C@H](NC(=O)[C@@H]2C[C@@H](CCC)CN2C)[C@H](C)Cl)O[C@@H]1SC", "growth inhibition call": "inactive"}
{"molecule": "O=C(C[C@H]1CC[C@@H]2[C@H](COC[C@H](O)CN2C(=O)Nc2ccc(Cl)cc2)O1)NCCc1ccncc1", "growth inhibition call": "inactive"}
{"molecule": "C[C@H]1CN([C@@H](C)CO)C(=O)c2cccc(NC(=O)Nc3ccc(C(F)(F)F)cc3)c2O[C@@H]1CN(C)CC1CCCCC1", "growth inhibition call": "inactive"}
{"molecule": "COc1ccc(/C=C/CN2CCC(C(=O)N[C@@H](c3ccc(-c4ccccc4)cc3)c3cnccn3)CC2)cc1", "growth inhibition call": "active"}
{"molecule": "Oc1ccc(C2(c3ccccc3F)CCC(F)(F)CC2)cc1", "growth inhibition call": "active"}
{"molecule": "O=C(C[C@@H]1CC[C@H]2[C@@H](COC[C@H](O)CN2C(=O)Nc2ccc(Cl)c(Cl)c2)O1)NCc1ccc(Cl)c(Cl)c1", "growth inhibition call": "active"}
{"molecule": "C[C@@H]1CN([C@@H](C)CO)C(=O)Cc2cc(NC(=O)Cn3cnnn3)ccc2O[C@H]1CN(C)S(=O)(=O)c1cccs1", "growth inhibition call": "inactive"}
{"molecule": "OC1(c2ccc(Cl)c(C(F)(F)F)c2)CCN(CCCC(c2ccc(F)cc2)c2ccc(F)cc2)CC1", "note": "[listing 1 of 2 here]", "growth inhibition call": "active"}
{"molecule": "COCCNC(=O)c1cn(C)nc1OC", "growth inhibition call": "inactive"}
{"molecule": "COc1cccc(OC)c1C(=O)NN", "growth inhibition call": "inactive"}
{"molecule": "CN(C)CC#Cc1cncc(C(=O)NN)c1", "growth inhibition call": "inactive"}
{"molecule": "COc1ccc(S(=O)(=O)N(C)C[C@@H]2Oc3c(NC(=O)Nc4c(C)noc4C)cccc3C(=O)N([C@@H](C)CO)C[C@H]2C)cc1", "growth inhibition call": "inactive"}
{"molecule": "NCc1nnnn1-c1ccccc1", "growth inhibition call": "inactive"}
{"molecule": "O=C(C[C@@H]1CC[C@H]2[C@@H](COC[C@H](O)CN2C(=O)Nc2cccc(Cl)c2)O1)NCc1ccccc1F", "growth inhibition call": "active"}
{"molecule": "COc1ccccc1CNC(=O)C[C@@H]1CC[C@@H]2[C@H](COC[C@H](O)CN2C(=O)Nc2ccc(Cl)cc2)O1", "growth inhibition call": "inactive"}
{"molecule": "CCN(CC)CCS(=O)(=O)[C@@H]1CCN2C(=O)c3coc(n3)CC(=O)C[C@H](O)/C=C(C)/C=C\\CNC(=O)/C=C/[C@@H](C)[C@H](C(C)C)OC(=O)[C@@H]12", "growth inhibition call": "active"}
{"molecule": "C[C@H](CO)N1C[C@H](C)[C@@H](CN(C)C(=O)CN(C)C)Oc2cc(C#Cc3ccccc3)ccc2S1(=O)=O", "growth inhibition call": "inactive"}
{"molecule": "CC1=C(C(=O)O)N2C(=O)[C@H](NC(=O)[C@@H](N)c3ccccc3)[C@H]2SC1", "growth inhibition call": "inactive"}
{"molecule": "CCn1cc(C(=O)O)c(=O)c2ccc(C)nc21", "growth inhibition call": "inactive"}
{"molecule": "CC1CCC(C(C)C)C(=O)C1", "note": "(stereo unspecified)", "growth inhibition call": "inactive"}
{"molecule": "C[C@H]1CCCCO[C@@H](CN(C)S(=O)(=O)c2ccccc2)[C@@H](C)CN([C@@H](C)CO)C(=O)c2cc(NC(=O)c3ccccc3)ccc2O1", "growth inhibition call": "inactive"}
{"molecule": "O=C(C[C@H]1CC[C@@H]2[C@H](COC[C@@H](O)CN2C(=O)Nc2ccc(Cl)cc2)O1)NCCc1ccncc1", "growth inhibition call": "inactive"}
{"molecule": "CCS(=O)(=O)Nc1ccc2c(c1)C(=O)N(C)[C@H]1CC[C@@H](CC(=O)NCc3ccc(OC)cc3)O[C@@H]1CO2", "growth inhibition call": "inactive"}
{"molecule": "CC(C)(C)[S@](=O)N1Cc2cc(C(=O)NCc3ccccc3F)nc(-c3cccc(-c4ccncc4)c3)c2[C@@H]1CCO", "growth inhibition call": "inactive"}
{"molecule": "C[C@@H]1CN([C@H](C)CO)C(=O)c2cc(NS(=O)(=O)c3cn(C)cn3)ccc2O[C@H]1CN(C)Cc1ccc(C(=O)Nc2ccccc2N)cc1", "growth inhibition call": "inactive"}
{"molecule": "C#CCN([C@H](/C=C/C1CC1)[C@@H](O)Cc1ccccc1)[C@@H](Cc1ccc(-n2cc(C(=O)NO)nn2)cc1)C(=O)OC", "growth inhibition call": "inactive"}
{"molecule": "C[C@H](CO)N1C[C@H](C)[C@H](CN(C)C(=O)Nc2ccc(C(F)(F)F)cc2)Oc2c(NC(=O)NC3CCCCC3)cccc2C1=O", "growth inhibition call": "active"}
{"molecule": "CON=C1CN(c2nc3c(cc2F)c(=O)c(C(=O)O)cn3C2CC2)CC1CN.CS(=O)(=O)O", "note": "(stereo unspecified)", "growth inhibition call": "active"}
{"molecule": "C[C@H]1CN([C@@H](C)CO)C(=O)c2cc(NC(=O)Nc3ccc(C(F)(F)F)cc3)ccc2O[C@H]1CN(C)Cc1ccc(C(=O)O)cc1", "growth inhibition call": "inactive"}
{"molecule": "C[C@@H]1CN([C@@H](C)CO)C(=O)c2ccccc2-c2ccccc2CO[C@H]1CN(C)Cc1ccccc1C(F)(F)F", "growth inhibition call": "active"}
{"molecule": "Cc1c2c(nn1C)CSCc1cc(n(C)n1)CSc1cc(c3ccccc3c1)OCCCc1c(C(=O)O)n(C)c3c-2c(Cl)ccc13", "growth inhibition call": "active"}
{"molecule": "Cn1cnc(S(=O)(=O)N[C@H]2C=C[C@@H](CC(=O)NCC3CC3)O[C@H]2CO)c1", "growth inhibition call": "inactive"}
{"molecule": "COc1ccc(S(=O)(=O)Nc2ccc3c(c2)C(=O)N([C@H](C)CO)C[C@@H](C)[C@@H](CN(C)C(=O)NC2CCCCC2)OCCCC[C@H](C)O3)cc1", "growth inhibition call": "inactive"}
{"molecule": "O=C(Nc1ccc(Cl)cc1C(=O)c1ccc(Cl)cc1)c1cc(Br)ccc1NS(=O)(=O)c1ccc(Cl)cc1", "growth inhibition call": "inactive"}
{"molecule": "CON=C(C(=O)N[C@@H]1C(=O)N2C(C(=O)O)=C(CSc3nc(=O)c(O)nn3C)CS[C@H]12)c1csc(N)n1", "growth inhibition call": "active"}
{"molecule": "C[C@@H]1CN([C@@H](C)CO)S(=O)(=O)c2ccc(C#Cc3ccccc3)cc2O[C@@H]1CN(C)C(=O)CN(C)C", "growth inhibition call": "active"}
{"molecule": "COCCC(=O)N1CCC2(CC1)COC2", "growth inhibition call": "inactive"}
{"molecule": "N=C(N)c1ccc(C(N)=O)cc1", "growth inhibition call": "inactive"}
{"molecule": "O=C(C[C@H]1CC[C@H]2[C@@H](COC[C@H](O)CN2C(=O)Nc2cc(Cl)cc(Cl)c2)O1)N1CCOCC1", "growth inhibition call": "inactive"}
{"molecule": "CO[C@@H]1CN(C)C(=O)c2cc(NS(=O)(=O)CC(F)(F)F)ccc2OC[C@H](C)N(Cc2ccccn2)C[C@H]1C", "growth inhibition call": "inactive"}
